Some test systems named below: NCI-H23 lung; NCI-H226 lung; NCI-H322M lung; HOP-62 NSCLC; NCI-H460 lung; HOP-92 NSCLC; NCI-H522 lung; A549/ATCC NSCLC; 786-0 renal; COLO 205 colon; DU-145 prostate; K-562 leukemia; MALME-3M melanoma; MDA-MB-231 breast; RXF 393 renal; SF-268 CNS; SF-295 CNS; SF-539 CNS; UACC-257 melanoma; M14 melanoma.
Assay in all cases: NCI-60 one-dose screen, 48 h (100 = growth as untreated, 0 = no growth, -100 = all killed)
Common to all, as to settings: 10 µM unless noted

SMILES strings stand for the structures. Compounds without any hit were thinned out: in the full panel of roughly 83,000, 20% have a hit.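 Testing used 96-well plates and a 48-hour single-concentration exposure. Example: -40 means 40% of the starting cells died.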 A number with no mark means an inactive call. The source made the active and inactive calls. The calls were made as follows: active = growth percent below 10; inactive = the rest.

For `CC1=C(Cl)C(=O)c2cc(C)ccc2C1=O`, the growth in the assay with NCI-H23 lung was 100%; with NCI-H226 lung, 86.3%; in the assay on NCI-H322M lung, 94.4%; in the assay with HOP-62 NSCLC, 105%; with NCI-H460 lung, 115%; in the assay on HOP-92 NSCLC it was 88.5%. Also, the growth is 93% with NCI-H522 lung; 101% in the assay on A549/ATCC NSCLC; 102% in the assay with 786-0 renal; 114% in the assay with COLO 205 colon; 115% with DU-145 prostate; 102% in the assay with K-562 leukemia. For the same molecule, the growth is 114% in the assay with MALME-3M melanoma; 103% with MDA-MB-231 breast; 84.9% in the assay with RXF 393 renal; 88% in the assay on SF-268 CNS; 108% in the assay with SF-295 CNS; 116% in the assay on SF-539 CNS. Moreover, the growth is 106% with UACC-257 melanoma and 112% with M14 melanoma.
As for `O=c1cc(C(F)(F)F)c2cc(-c3cc4ccccc4c(=O)o3)c(O)cc2o1`, the growth in the assay on NCI-H23 lung is 54.9%; in the assay with NCI-H226 lung it was 68.4%; with NCI-H322M lung it was 87.6%; in the assay with HOP-62 NSCLC, 82.6%; in the assay with NCI-H460 lung it was 58.9%; with HOP-92 NSCLC, -0.397% (active). For the same molecule, the growth in the assay on NCI-H522 lung is 31.3%; with A549/ATCC NSCLC, 78.5%; with 786-0 renal it was 80.2%; in the assay with COLO 205 colon, 107%; with DU-145 prostate it was 96.5%; in the assay with K-562 leukemia it was 50%. Further, the growth with MALME-3M melanoma is 91.5%; with MDA-MB-231 breast, 85.7%; in the assay on RXF 393 renal, 86.3%; in the assay on SF-268 CNS, 79.2%; in the assay on SF-295 CNS it was 89.4%; in the assay on SF-539 CNS, 73.3%. Moreover, the figures for the growth in the assay on UACC-257 melanoma and with M14 melanoma were 70.6% and 68%, respectively.
For `CNC(=O)NCC1OC(n2cnc3c(NC(=O)Nc4ccccc4)ncnc32)C2OC(=O)CC12` (stereo not given), the growth in the assay with NCI-H23 lung is 90.2%; in the assay with NCI-H226 lung, 99.2%; with NCI-H322M lung it was 101%; with HOP-62 NSCLC it was 94.2%; with NCI-H460 lung, 114%; in the assay on HOP-92 NSCLC it was 71.2%. In addition, the growth was 106% in the assay on NCI-H522 lung; 120% with A549/ATCC NSCLC; 98.3% in the assay with 786-0 renal; 110% with COLO 205 colon; 110% in the assay on DU-145 prostate; 81.1% in the assay with K-562 leukemia. In addition, the growth was 100% in the assay with MALME-3M melanoma; 98.9% in the assay with MDA-MB-231 breast; -22.7% (active) in the assay with RXF 393 renal; 99.7% with SF-268 CNS; 103% in the assay on SF-295 CNS; 104% in the assay with SF-539 CNS. In addition, the growth was 125% with UACC-257 melanoma and 105% with M14 melanoma.
In the case of `COc1nc(/C=C\Nc2ccc3c(c2)OCCOCCOCCOCCO3)nc(OC)n1`, the growth in the assay on NCI-H23 lung is 85.7%; with NCI-H226 lung, 103%; with NCI-H322M lung, 90.5%; with HOP-62 NSCLC, 109%; in the assay with NCI-H460 lung, 97.3%; with HOP-92 NSCLC, 95.7%. In addition, the growth is 109% in the assay with NCI-H522 lung; 99.2% in the assay with A549/ATCC NSCLC; 97.7% in the assay on 786-0 renal; 109% in the assay on COLO 205 colon; 97.2% in the assay with DU-145 prostate; 101% in the assay on K-562 leukemia. In addition, the growth was 85% in the assay on MALME-3M melanoma; 91.2% with MDA-MB-231 breast; 100% with RXF 393 renal; 92.8% in the assay on SF-268 CNS; 91.2% with SF-295 CNS; 96.9% with SF-539 CNS. In addition, the growth in the assay with UACC-257 melanoma is 105%; in the assay on M14 melanoma it was 96.4%.
For `O=Nc1ccc(NC(=O)Nc2ccc([N+](=O)[O-])cc2)cc1`, the growth with NCI-H23 lung is 87.5%; in the assay on NCI-H226 lung it was 99.6%; in the assay with NCI-H322M lung, 103%; with HOP-62 NSCLC, 110%; in the assay on NCI-H460 lung, 91.5%; with HOP-92 NSCLC it was 56.5%. Besides, the growth is 78.8% in the assay with NCI-H522 lung; 95.6% in the assay with A549/ATCC NSCLC; 86.5% with 786-0 renal; 116% in the assay with COLO 205 colon; 113% with DU-145 prostate; 58.8% with K-562 leukemia. Further, the growth in the assay with MALME-3M melanoma is 102%; in the assay with MDA-MB-231 breast it was 87%; in the assay on RXF 393 renal, 119%; in the assay with SF-268 CNS it was 104%; in the assay with SF-295 CNS, 98.1%; in the assay with SF-539 CNS, 101%. Moreover, the growth was 104% with UACC-257 melanoma and 102% in the assay with M14 melanoma.
In the case of `CCn1cc(C(=O)N/N=C/c2ccccc2)c(=O)c2cc(F)c(N3CCNC(C)C3)c(F)c21` (stereo not given), the growth in the assay on NCI-H23 lung was 68.5%; in the assay with NCI-H226 lung it was 87.4%; in the assay with NCI-H322M lung, 52.4%; in the assay with HOP-62 NSCLC, 68.6%; with NCI-H460 lung, -73% (active); in the assay on HOP-92 NSCLC it was 55.8%. In addition, the growth in the assay on NCI-H522 lung was -75.3% (active); in the assay with A549/ATCC NSCLC, -83.9% (active); in the assay with 786-0 renal, -67.4% (active); with COLO 205 colon, -74.4% (active); with DU-145 prostate it was -87.9% (active); with K-562 leukemia, -39.4% (active). Also, the growth with MALME-3M melanoma was -78% (active); with MDA-MB-231 breast it was -70.4% (active); in the assay with RXF 393 renal it was -61.3% (active); with SF-268 CNS, 38.9%; in the assay on SF-295 CNS, 8.87% (active); in the assay on SF-539 CNS, -86.9% (active). In addition, the figures for the growth in the assay with UACC-257 melanoma and in the assay on M14 melanoma were 39.6% and -49.7% (active), respectively.
As to `Cc1cc(C)c2c(c1)N(C)c1ncnc(-n3c(C)nc4cc(C)ccc43)c1CC2C` (stereo not given), the growth is 61.7% in the assay with NCI-H23 lung; 61.6% in the assay on NCI-H226 lung; 73.4% with NCI-H322M lung; 43.7% in the assay on HOP-62 NSCLC; 22.6% in the assay on NCI-H460 lung; 11.2% in the assay with HOP-92 NSCLC. In addition, the growth with NCI-H522 lung is 19.4%; with A549/ATCC NSCLC, 26.3%; in the assay with 786-0 renal, 30.1%; in the assay with COLO 205 colon, 54.1%; in the assay on DU-145 prostate it was 55.3%; with K-562 leukemia it was 12.4%. In addition, the growth in the assay with MALME-3M melanoma was 45.4%; in the assay on MDA-MB-231 breast, 61.2%; with RXF 393 renal it was -10.4% (active); in the assay on SF-268 CNS, 45.9%; in the assay on SF-295 CNS, 9.14% (active); in the assay on SF-539 CNS it was 25.2%. Moreover, the growth with UACC-257 melanoma is 25.8%; in the assay on M14 melanoma, 25.3%.
As for `Nc1nc(C(=O)N/N=C/c2ccc(F)cc2)nn1-c1ccc(S(N)(=O)=O)cc1`, the growth in the assay with NCI-H23 lung is 101%; with NCI-H226 lung, 99%; in the assay on NCI-H322M lung, 91.1%; with HOP-62 NSCLC, 98.8%; in the assay with NCI-H460 lung, 106%; in the assay with HOP-92 NSCLC it was 98.9%. In addition, the growth is 88.8% with NCI-H522 lung; 95% with A549/ATCC NSCLC; 97.2% in the assay with 786-0 renal; 112% in the assay on COLO 205 colon; 104% with DU-145 prostate; 103% in the assay with K-562 leukemia. The growth in the assay on MALME-3M melanoma was 89.2%; in the assay with MDA-MB-231 breast it was 96.4%; in the assay with RXF 393 renal, 95.5%; with SF-268 CNS, 95.7%; in the assay with SF-295 CNS it was 102%; in the assay on SF-539 CNS, 98.9%. Also, the growth in the assay with UACC-257 melanoma was 103%; in the assay on M14 melanoma, 99.5%.
